“And” between values parts separate entries of the source, which are not always exact repeats. Identical values can stand only once. The whole screen tested about 16,000 compounds, of which about 5,800 (36%) were called active. About 23% were inconclusive and are not listed. Calls follow the shape of the dose curve; as a rule, active = well fitted curve in the direction sought with a large enough effect; inconclusive = small, poorly fitted or top-dose-only effect, or effect the other way; inactive = no such curve, though single readings can be large or run the other way. This is one part of the list.
The compounds below were run against Cytochrome P450 2C19 (Homo sapiens) (UniProt P33261) (assay: Cytochrome panel assay with activity outcomes). Details: recombinant CYP, pro-luciferin dealkylation, luminescence, p450-cyp2c19; series mostly up to 57.1 µM; activity, negative = inhibition: at the top concentration.
Chain of Cytochrome P450 2C19 (Homo sapiens) (P33261 whole entry, looked up): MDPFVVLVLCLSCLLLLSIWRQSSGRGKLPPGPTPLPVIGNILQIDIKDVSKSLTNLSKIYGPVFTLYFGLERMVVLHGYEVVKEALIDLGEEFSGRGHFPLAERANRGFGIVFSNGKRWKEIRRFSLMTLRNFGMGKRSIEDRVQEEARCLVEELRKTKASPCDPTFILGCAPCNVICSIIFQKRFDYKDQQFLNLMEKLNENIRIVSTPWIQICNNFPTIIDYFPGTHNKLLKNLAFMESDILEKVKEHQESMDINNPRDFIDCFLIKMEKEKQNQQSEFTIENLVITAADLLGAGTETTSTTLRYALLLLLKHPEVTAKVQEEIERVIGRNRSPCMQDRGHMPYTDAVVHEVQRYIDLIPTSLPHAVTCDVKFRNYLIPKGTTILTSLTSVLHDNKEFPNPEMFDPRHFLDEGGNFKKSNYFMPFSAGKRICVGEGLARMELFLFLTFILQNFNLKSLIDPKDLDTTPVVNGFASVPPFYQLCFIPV
% is scaled to controls: 0 for no effect and ±100 for the full control effect.

activity, negative = inhibition, inactive:
CC(=O)ON(C(C)=O)S(=O)(=O)c1ccc(Cl)cc1 7.43%, Nc1c(C(=O)NCc2ccccc2)sc2nc3c(cc12)C(=O)CCC3 -22.7%, N#CCCn1c(=O)c(-c2cc(F)cc(F)c2)nc2cnc(Nc3ccccc3)nc21 25%, COc1cccc(Nc2ncc3nc(-c4ccc(Cl)cc4)c(=O)n(C4CC4)c3n2)c1 -31.9%, CC[C@]1(O)C[C@H]2CN(CCc3c([nH]c4ccccc34)[C@](C(=O)OC)(c3cc4c(cc3OC)N(C=O)[C@H]3[C@@](O)(C(=O)OC)[C@H](OC(C)=O)[C@@]5(CC)C=CCN6CC[C@]43[C@H]65)C2)C1 0.687%, COc1ccc(-n2c(=O)c(C)nc3cnc(N4CCOCC4)nc32)cc1 -16.1%, OCCSCc1cc(Cl)cc(Cl)c1O -25.3% [at 11.4 µM], CC(=O)Nc1ccc2c(c1)C(=Nc1ccc(C(=O)O)cc1)c1ccccc1-2 24.2% [at 11.4 µM], CN1CCC[C@@H](CC2c3ccccc3Sc3ccccc32)C1 -31.2% [at 25.6 µM], Cn1c(=O)[nH]c(=O)c2c1nc(NCCCO)n2CCCc1ccccc1 -38.3%, CCOC(=O)N/N=C1/C[C@@H](O)[C@@H](O)[C@@H]2[C@@H]3C(=O)N(c4cccc(Oc5ccccc5)c4)C(=O)[C@H]3CC[C@H]12 42.4% [at 11.4 µM], Cn1c(=O)[nH]c(=O)c2c1nc(CN1CCOCC1)n2Cc1ccccc1 -14.7%, CO/N=C\[C@@H](OC)[C@H](C)/C=C\CC(=O)OC -12.9% [at 11.4 µM], NS(=O)(=O)c1cc2c(cc1Cl)N[C@@H](CC1CCCC1)NS2(=O)=O -18.8% [at 25.6 µM], NC(N)=N/N=C\c1ccc(O)c(C(=O)O)c1 16.2% [at 11.4 µM], CCCCN(c1ccccc1)c1ncnc2c1cnn2C -9.3% [at 11.4 µM], CN(C)c1ccc(-c2noc(C3CCN(S(=O)(=O)c4cccc(C(=O)O)c4)CC3)n2)cc1 -27.6%, COc1ccccc1CN1CC[C@@]2(CCCN(C(=O)c3c(C)noc3C)C2)C1 -31.8%, CCOC(=O)/C(C#N)=C1/C=CN(C)C=N1 10.6%, Cn1c(=O)c2[nH]c(SCc3ccccn3)nc2n(C)c1=S 29.1% [at 11.4 µM], CC(C)(C)CC(C)(C)c1cc(O)c(O)c(CN2CCCCC2)c1 -5.03% [at 11.4 µM], O=C1O[C@H](CN2CCOCC2)CN1/N=C\c1ccc([N+](=O)[O-])o1 8.96% [at 25.6 µM]

AC50, active:
Cc1cccc(OCCCC(=O)Nc2ccccc2C(F)(F)F)c1 7.08 µM, O=C1c2ccccc2N[C@H](c2cc(Cl)cc(Cl)c2O)N1CCc1ccccn1 3.98 µM, Nc1ccccc1C#Cc1ccccc1 10 µM and 5.01 µM, COc1ccccc1-c1ccc2ncnc(N(C)C)c2c1 0.501 µM, O=C(Cn1nc(C(F)F)cc1C(F)F)N/N=C/c1ccc2c(c1)OCO2 1.58 µM, O=S(=O)(c1ccccc1)N1CCC2(CCCN(Cc3ccncc3)C2)CC1 0.316 µM, CN(C)c1ccc(-c2cncnc2-n2ccnc2)cc1 3.98 µM, COc1ccc(N(C)S(=O)(=O)c2ccc3c(c2)CCC(=O)N3)cc1 6.31 µM, CCOc1ccc(-n2c(SCC(=O)Nc3ccc4c(c3)OCCO4)nc3c(c2=O)SCC3)cc1 2.82 µM, Cc1ccccc1Cn1c(Cc2ccccc2)nc2ccccc21 2 µM, O=C(Nc1ccc(N2CCCCC2)cc1)c1cncc(Br)c1 17.8 µM, Cc1cc(C2C(C#N)=C(N)Oc3n[nH]c(C)c32)c(C)s1 (stereo not given) 11.2 µM, CCOC(=O)CSc1n[nH]c(NC(=O)c2cccc(C)c2)n1 5.01 µM, COc1ccc(-c2cc(C(F)(F)F)nc(NC3CCCC3)n2)cc1OC 22.4 µM, CCOC(=O)c1cc(CC)sc1NC(=O)C(c1ccccc1)c1ccccc1 8.91 µM, O=C(OCc1nc2ccccc2s1)c1ccc(Br)s1 0.447 µM, CC1(C)CC(=O)C(C(C#Cc2ccccc2)C2=C(O)CC(C)(C)CC2=O)=C(O)C1 4.47 µM, COc1ccc(-c2noc(C3CCCN(C(=O)c4ccccc4OC)C3)n2)cc1OC (stereo not given) 11.2 µM, CCOC(=O)/C(C#N)=C1/SC(CC)C(=O)N1c1ccc(Br)cc1 (stereo not given) 1.58 µM, CC(C)OCCCn1c(=S)[nH]c2ncccc2c1=O 14.1 µM, COCCNC(=O)COC(=O)/C=C/c1cnc2ccccc2n1 22.4 µM, O=C1C=C(Nc2ccc(Cl)cc2)CC(c2ccc(Cl)cc2)C1 (stereo not given) 1.58 µM, Cn1c(/C=C/c2ccc([N+](=O)[O-])o2)nc2ccccc2c1=O 14.1 µM
